Assay results published in ChEMBL document CHEMBL4888484, “Replenishing the malaria drug discovery pipeline: Screening and hit evaluation of the MMV Hit Generation Library 1 (HGL1) against asexual blood stage Plasmodium falciparum ,using a nano luciferase reporter read-out” (2022).
The campaign covered roughly 4,800 compounds. About 420 (8.8%) showed an effect of 50% or more. This is one part of a sample in which strong results are shown more often than they occur.

system: Plasmodium falciparum; assay: Confirmatory screen in NF54 nanoGlo assay, in single point, at 2uM, 72h; type: functional, Erythrocyte; conditions: timepoint 72 hour

| SMILES | % Inhibition |
| --- | --- |
| CC(=O)N1N=C(c2cccnc2)O[C@H]1c1ccc(F)cc1 | -10% |
| O=C(N1CCN(C(c2ccccc2)c2ccccc2)CC1)C(O)(c1ccccc1)c1ccccc1 | -4% |
| O=C(c1ccccc1)c1cc(Cl)ccc1NC(=O)[C@H]1CC(=O)N(c2ccc(F)cc2)C1 | 85% |
| COc1ccc(-c2cc([C@H]3CN4CC[C@H]3C[C@@H]4CNC(=O)C3CCCCC3)n(C)n2)cc1OC | -9% |
| CCC(CC)c1cc([C@H]2CN3CC[C@H]2C[C@@H]3CNS(=O)(=O)Cc2ccccc2)nc(-c2ccncc2)n1 | 63% |
| Cc1nc(Cn2nc(C(C)(C)C)oc2=O)oc1C | 0% |
| c1cc(N2CC[C@@]3(CCCNC3)C2)c2sccc2n1 | 99% |
| Cc1ccc2c(c1)CCCN2C(=O)CN1CC=C(c2cnn(C)c2)CC1 | 43% |
| COc1cc(OCC(=O)N2CCN([C@@H](C)Cc3ccccc3)CC2)cc(OC)c1OC | 8% |
| COC(=O)C(O)(c1ccc2c(c1)C(O)(C(F)(F)F)C(=O)N2C(C)C)C(F)(F)F (stereo not drawn) | 8% |
| CCCS(=O)(=O)NC[C@H]1C[C@@H]2CCN1C[C@@H]2c1cc(C(CC)CC)nc(-c2ccncc2)n1 | 18% |
| COC(=O)[C@H]1CN(Cc2noc(C)n2)C[C@@H]1c1ccc(F)cc1F | -20% |
| O=c1c2cc(Cl)ccc2nc(-c2cccnc2)n1-c1ccc(Br)cc1 | 0% |
| CN(C)S(=O)(=O)Nc1cccc(OC(=O)N2CCOCC2)c1 | -10% |
| FC1(F)C[C@@H](COc2cccnc2)N(C2CCCCC2)C1 | 3% |
| Cc1ccc(C(O)(c2ccc(C)c(C)c2)[C@H]2C[N@]3CC[C@@H]2CC3)cc1C | 6% |
| CCC(CC)c1cc([C@H]2CN3CC[C@H]2C[C@@H]3CO)nc(-c2ccncc2)n1 | 26% |

| SMILES | % Inhibition |
| --- | --- |
| CN(C)C(=O)CCCn1ccc(NC(=O)C2C(C)(C)C2(C)C)n1 | -18% |
| O=C(NCc1cc(F)cc(F)c1)c1cn(Cc2ccc(F)cc2)nn1 | -15% |
| CCN1CCC[C@H](NC(C2CCC2)C2CCC2)C1 | -3% |
| Cn1cc(/C=C2\CC3C4CCC5CCCCC5(C)C4CCC3(C)C2O)cn1 (stereo not drawn) | 0% |
| O=C1O[C@@H]2CCN(Cc3ccccc3)[C@H]1C2 | -15% |
| O=S(=O)(NC12CCCC1CNC2)c1onc(C2CC2)c1Cl (stereo not drawn) | 95% |
| CC[C@H]1C[N@@]2CC[C@H]1C[C@@H]2COC(=O)Nc1ccccc1 | 3% |
| COc1snc(C(Cl)(Cl)Cl)c1Cl | -2% |
| COc1ccc(-c2ccccc2N2CCNCC2)c2ccc(C)nc12 | -4% |
| CC1CCCCC1N1CCN(C(=O)COc2ccc(Br)cc2)CC1 (stereo not drawn) | 3% |
| CC(=O)N(C1CCN(Cc2ccccc2)CC1)C1(C(=O)Nc2ccc3[nH]ccc3c2)CCN(C)CC1 | 35% |
| CCCC(=O)N(C1=CC2CCC(C1)N2C)c1ccccc1 (stereo not drawn) | 1% |
| CN1CCC2CCN(C(=O)c3cc(C4CC4)on3)C2C1 (stereo not drawn) | 2% |
| CNc1snc(C)c1C(=O)N1CCC(C(=O)OC)(c2ccccc2)CC1 | -2% |
| O=C1C2CCN(CC2)[C@H]1Cc1ccc(Cl)cc1 | 4% |
| CCn1nccc1CNCCc1ccccc1 | 4% |
